Reference: PubChem BioAssay
Measured potencies and affinities stand elsewhere. Inconclusive results are not listed. Activity calls are given as the source filed them. Unless noted, the rule behind the calls is not given here.

Key:
[1] = cytotoxicity in PAX8-dependent RMG-1 cells, dose response, cell-based, cherry-pick (AID 687029;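 active = signal drop whose fitted half-maximal concentration is at most twice the top valid dose, in every test run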;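 note: cells exposed to compound for 96 hours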)
[2] = cytotoxicity in IOSE-T80 ovarian epithelial cells, dose response, selectivity assay for PAX8 inhibitor project, cell-based, cherry-pick (AID 687032;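 active = fitted half-maximal concentration for viability loss no higher than twice the top valid dose, in every repeat run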;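 note: cells exposed to compound for 96 h before reading; 0% = neutral control wells and -100% = 2 µM mitoxantrone kill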)
[3] = inhibitors of CMV-promoter luciferase reporter, dose response, counter-screen for Pax8 inhibitor project, cell-based, HEK293, luminescence, dry powder (AID 743020;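 active = signal-lowering compounds whose fitted half-maximal concentration is at or below twice the top tested dose in every run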;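 note: HEK293 cells stably expressing the CMV luciferase reporter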)
[4] = non-specific cell cytotoxicity, dose response, cytotoxicity control for PAX8 inhibitor project, plate reader, dry powder samples (AID 743021)
[5] = IGROV1 ovarian cancer cell cytotoxicity, dose response, PAX8 inhibitor project, plate reader, dry powder samples (AID 743043);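 note: more negative means fewer viable cells or more cytotoxicity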
[6] = NIH:OVCAR-3 ovarian cancer cell cytotoxicity, dose response, PAX8 inhibitor project, plate reader, dry powder samples (AID 743044); settings: max activity: at 35 µM, hits give low values unless noted
[7] = IOSE-T80 ovarian epithelial cell cytotoxicity, dose response, cytotoxicity control for PAX8 inhibitor project, plate reader, dry powder samples (AID 743045);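 note: 0% = neutral control median and -100% = positive control median; more negative values mean more cell killing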
[8] = cytotoxicity in OVCAR8 ovarian cancer cells, dose response, PAX8 project, cell-based, plate reader, dry powder samples (AID 743197)
[9] = A2780 ovarian cancer cell cytotoxicity, dose response, cytotoxicity control, plate reader, dry powder samples (AID 743046);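 note: 0% = neutral control wells and -100% = cytotoxic reference compound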

Measured: max activity

O=C(Nc1ccc(F)cc1)N1CCCCN2[C@@H](CO)[C@@H](c3ccc(-c4cccc(F)c4)cc3)[C@@H]2C1
inactive: [1] | [2] | [3] | [4] | [5] | [6] -20% | [7] | [8]

N#Cc1cccc(-c2ccc3c(c2)[C@@H]2[C@@H](CCN2S(=O)(=O)c2ccc(F)cc2)[C@@H](CO)N3)c1
inactive: [1] | [2] | [3] | [4] | [5] | [6] 5.91% | [7] | [8]

N#C[C@H]1[C@H](c2ccc(C#CC3CCCCC3)cc2)[C@H](CO)N1C(=O)Nc1ccc(F)cc1
inactive: [1] | [2] | [3] | [4] | [5] | [6] -34% [at 0.5 µM, hits give low values] | [7] | [8]

C[C@@H]1CCCCO[C@H](CN(C)Cc2ccccc2)[C@H](C)CN([C@H](C)CO)C(=O)c2cc(NC(=O)Nc3ccc(C(F)(F)F)cc3)ccc2O1
inactive: [1] | [2] | [3] | [4] | [5] | [6] -9.62% | [7] | [9] | [8]

Cc1noc(C)c1S(=O)(=O)N(C)C[C@H]1OCCCC[C@@H](C)Oc2ccc(NS(=O)(=O)c3ccc(Cl)cc3)cc2C(=O)N([C@@H](C)CO)C[C@H]1C
inactive: [1] | [2] | [3] | [4] | [5] | [6] -28.8% [at 2.1 µM, hits give low values] | [7] | [8]

C[C@@H]1CN([C@H](C)CO)C(=O)c2cc(NC(=O)Nc3ccc(C(F)(F)F)cc3)ccc2O[C@@H](C)CCCCO[C@H]1CN(C)S(=O)(=O)c1ccc(Cl)cc1
not listed: [6] | [8]
inactive: all other assays above

CC(C)NC(=O)N1Cc2cc(C(=O)NCC(F)(F)F)nc(-c3cccc(-c4cc5ccccc5o4)c3)c2[C@H]1CCO
not listed: [6] | [8] | [9]
inactive: all other assays above

C[C@H](NC(=O)C[C@@H]1C[C@@H]2c3cc(NC(=O)Nc4ccc(C(F)(F)F)cc4)ccc3O[C@@H]2[C@@H](CO)O1)c1ccccc1
not listed: [6] | [8] | [9]
inactive: all other assays above

C[C@@H]1CCCCO[C@H](CN(C)C(=O)C2CCCCC2)[C@H](C)CN([C@@H](C)CO)C(=O)c2cc(NS(=O)(=O)c3ccc(Cl)cc3)ccc2O1
not listed: [6] | [8] | [9]
inactive: all other assays above

C[C@@H]1CN([C@H](C)CO)C(=O)c2cc(NC(=O)Nc3ccccc3)ccc2O[C@@H](C)CCCCO[C@@H]1CN(C)CC1CCCCC1
not listed: [6] | [8]
inactive: all other assays above

COc1ccc(S(=O)(=O)N2CCCCN3[C@H](CO)[C@@H](c4ccc(C#CC(C)C)cc4)[C@H]3C2)cc1
not listed: [6] | [8] | [9]
inactive: all other assays above

C[C@@H]1CN([C@H](C)CO)C(=O)c2cc(NS(=O)(=O)c3ccc(F)cc3)ccc2O[C@@H](C)CCCCO[C@H]1CN(C)S(=O)(=O)c1ccc(Cl)cc1
not listed: [6] | [8] | [9]
inactive: all other assays above

C[C@H]1CCCCO[C@@H](CN(C)S(=O)(=O)c2cccs2)[C@@H](C)CN([C@@H](C)CO)C(=O)c2cc(NS(=O)(=O)c3ccc(Cl)cc3)ccc2O1
not listed: [6] | [8] | [9]
inactive: all other assays above

C[C@@H]1CCCCO[C@H](CN(C)Cc2ccccc2)[C@@H](C)CN([C@@H](C)CO)C(=O)c2cc(NC(=O)Nc3ccc(C(F)(F)F)cc3)ccc2O1
not listed: [6] | [8]
inactive: all other assays above

COc1ccccc1-c1ccc2c(c1)[C@H]1[C@H](CCN1C(=O)C1CCCCC1)[C@@H](CO)N2
not listed: [6] | [8] | [9]
inactive: all other assays above

C[C@@H]1CN([C@H](C)CO)S(=O)(=O)c2ccc(C#Cc3cccc(F)c3)cc2O[C@@H]1CN(C)C(=O)NC1CCCCC1
not listed: [6] | [8] | [9]
inactive: all other assays above

CCSCCc1nnc(NC(=O)Nc2cccc(C(F)(F)F)c2)s1
not listed: [6] | [8] | [9]
inactive: all other assays above

Cc1cccc(S(=O)(=O)N2C[C@@H](O)COC[C@@H]3O[C@@H](CC(=O)Nc4ccc(-c5ccccc5)cc4)CC[C@H]32)c1
not listed: [6] | [8] | [9]
inactive: all other assays above

C[C@@H]1CCCCO[C@@H](CN(C)C(=O)Nc2cccc3ccccc23)[C@H](C)CN([C@H](C)CO)C(=O)c2cc(NS(=O)(=O)c3ccc(Cl)cc3)ccc2O1
not listed: [6] | [8] | [9]
inactive: all other assays above

COc1ccc2c3c([nH]c2c1)[C@H](CO)N(C(=O)Nc1cccc(F)c1)CC31CCN(S(=O)(=O)c2cccc(C)c2)CC1
not listed: [6] | [8]
inactive: all other assays above

C[C@H]1CCCCO[C@@H](CN(C)Cc2ccc(C(F)(F)F)cc2)[C@@H](C)CN([C@@H](C)CO)C(=O)c2cc(NC(=O)Cc3ccccc3)ccc2O1
not listed: [6] | [8] | [9]
inactive: all other assays above

C[C@H](CO)N1C[C@H](C)[C@@H](CN(C)Cc2ccc(C(F)(F)F)cc2)OCCCC[C@H](C)Oc2ccc(NC(=O)Nc3ccc(F)cc3)cc2C1=O
not listed: [6] | [8] | [9]
inactive: all other assays above

C[C@@H]1CN([C@H](C)CO)C(=O)c2cc(NC(=O)Nc3ccc(F)cc3)ccc2O[C@@H](C)CCCCO[C@@H]1CN(C)Cc1ccc(Cl)c(Cl)c1
not listed: [6] | [8]
inactive: all other assays above

C[C@H]1CN([C@@H](C)CO)C(=O)Cc2cc(NC(=O)NC3CCCCC3)ccc2O[C@H]1CN(C)Cc1ccc(-c2ccccc2)cc1
not listed: [6] | [8]
inactive: all other assays above

C[C@@H]1CN([C@H](C)CO)C(=O)c2cc(NC(=O)Nc3ccccc3)ccc2O[C@@H](C)CCCCO[C@H]1CN(C)C(=O)Nc1ccc(C(F)(F)F)cc1
not listed: [6] | [8]
inactive: all other assays above

COc1ccc(S(=O)(=O)Nc2ccc3c(c2)C(=O)N([C@@H](C)CO)C[C@H](C)[C@@H](CN(C)Cc2ccc(C(F)(F)F)cc2)OCCCC[C@@H](C)O3)cc1
not listed: [6] | [8] | [9]
inactive: all other assays above

COc1ccc(-c2ccc3c(c2)[C@@H]2[C@@H](CCN2S(=O)(=O)c2ccc(OC)cc2)[C@@H](CO)N3C)cc1
not listed: [6] | [8]
inactive: all other assays above

COc1ccccc1C#Cc1ccc2c(c1)O[C@@H](CN(C)Cc1cncnc1)[C@H](C)CN([C@H](C)CO)S2(=O)=O
not listed: [6] | [8]
inactive: all other assays above

O=C(C1CCC1)N1CC(=O)N2[C@H](C1)[C@H](c1ccc(C#Cc3cccc(F)c3)cc1)[C@@H]2CO
not listed: [6] | [8] | [9]
inactive: all other assays above

C[C@@H]1CCCCO[C@H](CN(C)Cc2ccc(C(F)(F)F)cc2)[C@H](C)CN([C@H](C)CO)C(=O)c2cc(NC(=O)c3ccccc3)ccc2O1
not listed: [6] | [8]
inactive: all other assays above
